Results filed as inconclusive are left out. Calls of active or inactive are those of the source. Unless noted, calls come from the whole dose curve; as a rule, active = well fitted curve in the direction sought with a large enough effect in the repeat runs; inconclusive = weak or mixed curves; inactive = no such curve, though single readings can be large; an effect the other way counts as inactive or inconclusive.
Legend:
[1] = qHTS assay for small molecule agonists of the p53 signaling pathway (AID 651631; calls by dose curve; note: nearly all actives have a fitted effect of over 15% in size)
Method in brief: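 Quantitative high-throughput format: 4,000 p53RE-bla HCT-116 cells/well, 5 h pre-incubation, 16 h compound exposure at 37 °C, 2 h room-temperature substrate step, fluorescence intensity measured.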

[2] = qHTS assay for small molecules that induce genotoxicity in human embryonic kidney cells expressing luciferase-tagged ATAD5 (AID 651632); note: nearly all actives have a fitted effect of over 15% in size
Method in brief: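 Test compounds were delivered by pin tool onto HEK293T reporter cells (2,000/well) expressing ATAD5 fused to luciferase. After 16 hr at 37C, 5% CO2, Amplite was added for 30 min at room temperature and luminescence was measured.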

[3] = qHTS assay for small molecule agonists of the p53 signaling pathway - cell viability (AID 651633; calls by dose curve;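 note: p53RE-bla HCT reporter cells with a stable beta-lactamase p53 reporter; series mostly up to about 83 µM; nearly all actives have a fitted effect of over 30% in size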)
Method in brief: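 Viability counter-read: CellTiter-Glo luminescence (30 min, room temperature) in the same p53RE-bla plates. These plates had been exposed to compounds for 16 h at 37 C.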

[4] = qHTS assay for small molecules that induce genotoxicity in human embryonic kidney cells expressing luciferase-tagged ATAD5 - cell viability (AID 651634; calls by dose curve; note: nearly all actives have a fitted effect of over 25% in size)
Method in brief: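 Quantitative high-throughput format. HEK293T cells expressing ATAD5 fused to luciferase were plated at 2,000 cells/well and treated 15.5 hr with compound versus DMSO. Viability was determined by fluorescent live-cell protease substrate, 30 min at 37C.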

[5] = qHTS assay for small molecule disruptors of the mitochondrial membrane potential - cell viability (AID 720634; calls by dose curve;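 note: human HepG2 liver cancer cells; series mostly up to about 83 µM; nearly all actives have a fitted effect of over 20% in size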)
Method in brief: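 Same-well counter-screen: following the MMP dye addition, CellTiter-Glo was added to 1 hr compound-treated HepG2 cells and luminescence read after 30 min at room temperature.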

[6] = qHTS assay to test for compound auto fluorescence at 590 nm (red) in HepG2 cells (AID 720674)
Method in brief: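 Red autofluorescence (Ex/Em 540/590 nm, Rose Bengal sodium equivalents) was measured in HepG2 cells, 2,000 per well in MEM plus 10% FBS, plated overnight at 37 C. Readings were taken 1 hr after adding 23 nL compound or DMSO, at 37 C and 5% CO2.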

[7] = qHTS assay to test for compound auto fluorescence at 535 nm (green) in HepG2 cells (AID 720675)
[8] = qHTS assay to test for compound auto fluorescence at 460 nm (blue) in HEK293 cells (AID 720678)
Method in brief: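 HEK293 cells (2,000 per well, medium with 10% dialyzed FBS) attached for 4-5 hr at 37C, then received compound and stood overnight at 37C, 5% CO2. Blue fluorescence was read at Ex/Em 405/460 nm and expressed relative to triamterene.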

[9] = qHTS assay to test for compound auto fluorescence at 590 nm (red) in HEK293 cells (AID 720679)
Method in brief: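 HEK293 cells (2,000/well, medium with 10% dialyzed FBS) attached for 4-5 hr at 37C, received 23 nL compound and were incubated overnight at 37C, 5% CO2. Red fluorescence was then read at 540/590nm Ex/Em, referenced to Rose Bengal sodium.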

[10] = qHTS assay to test for compound auto fluorescence at 535 nm (green) in HEK293 cells (AID 720680)
[11] = qHTS assay to test for compound auto fluorescence at 460 nm (blue) in HEK293 cell free culture (AID 720681)
Method in brief: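 Blue fluorescence (Ex 405/Em 460 nm, triamterene-equivalent) was read immediately after pin transfer of compound or DMSO into medium (DMEM, 10% FBS) without cells.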

[12] = qHTS assay to test for compound auto fluorescence at 535 nm (green) in HEK293 cell free culture (AID 720682)
Method in brief: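 Measurement is a direct plate read of green fluorescence (485 nm in, 535 nm out) after compound addition to serum-supplemented DMEM lacking cells, with fluorescein used to express intensities.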

[13] = qHTS assay to test for compound auto fluorescence at 590 nm (red) in HEK293 cell free culture (AID 720683)
Method in brief: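 Red-channel autofluorescence of compounds in culture medium (DMEM, 10% FBS), no cells, measured at 540/590 nm. Rose Bengal sodium is the reference fluorophore for equivalence.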

[14] = qHTS assay to test for compound auto fluorescence at 590 nm (red) in HepG2 cell free culture (AID 720684)
Method in brief: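 Cell-free; medium MEM + 10% FBS; compound or DMSO added by pintool; read Ex 540/Em 590 nm; Rose Bengal sodium as red reference fluorophore.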

[15] = qHTS assay to test for compound auto fluorescence at 460 nm (blue) in HepG2 cell free culture (AID 720685)
Method in brief: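 Cell-free plates of MEM plus 10% FBS received 23 nL compound or DMSO vehicle; blue-channel (405/460 nm) intensity scored against triamterene as reference fluorophore.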

[16] = qHTS assay to test for compound auto fluorescence at 535 nm (green) in HepG2 cell free culture (AID 720686)
[17] = qHTS assay to test for compound auto fluorescence at 460 nm (blue) in HepG2 cells (AID 720687)
Method in brief: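 Blue-channel autofluorescence (Ex/Em 405/460 nm, triamterene-equivalent) was measured after 1 hr compound exposure at 37 C, 5% CO2. Cells were HepG2, plated overnight at 37 C in MEM plus 10% FBS.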

[18] = target: Glucocorticoid receptor (Homo sapiens) (UniProt P04150); assay: qHTS assay to identify small molecule agonists of the glucocorticoid receptor (GR) signaling pathway (AID 720691; active = well fitted activation curve with a large enough effect in the signal ratio in the repeat runs, not every such curve was filed as active; the % refers to the signal ratio)
Method in brief: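 A HeLa cervical cancer line expressing GR and a glucocorticoid response element-driven beta-lactamase gene is treated with compounds for 18 h; LiveBLAzer B/G FRET substrate is then applied and fluorescence read.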

[19] = target: Glucocorticoid receptor (Homo sapiens) (UniProt P04150); assay: qHTS assay to identify small molecule antagonists of the glucocorticoid receptor (GR) signaling pathway (AID 720692; active = well fitted inhibition curve with a large enough effect in the signal ratio in the repeat runs, not every such curve was filed as active; the % refers to the signal ratio)
Method in brief: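 GRE-bla HeLa line, dex-stimulated (5 nM final). Compound exposure 18 h, 37 C. Beta-lactamase FRET read after 2 h RT substrate.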

[20] = qHTS assay for small molecule disruptors of the mitochondrial membrane potential (AID 720635)
Method in brief: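 Mitochondrial membrane potential tracked with Mito-MPS dye, red aggregates (ex 540/em 590 nm) against green monomers (ex 490/em 535 nm). Compound treatment 1 hr at 37C, dye 30 min in HepG2.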
% is set by controls: 0 for no effect and ±100 for the full control effect.

Glucocorticoid receptor (Homo sapiens), sequence (P04150 whole entry, looked up): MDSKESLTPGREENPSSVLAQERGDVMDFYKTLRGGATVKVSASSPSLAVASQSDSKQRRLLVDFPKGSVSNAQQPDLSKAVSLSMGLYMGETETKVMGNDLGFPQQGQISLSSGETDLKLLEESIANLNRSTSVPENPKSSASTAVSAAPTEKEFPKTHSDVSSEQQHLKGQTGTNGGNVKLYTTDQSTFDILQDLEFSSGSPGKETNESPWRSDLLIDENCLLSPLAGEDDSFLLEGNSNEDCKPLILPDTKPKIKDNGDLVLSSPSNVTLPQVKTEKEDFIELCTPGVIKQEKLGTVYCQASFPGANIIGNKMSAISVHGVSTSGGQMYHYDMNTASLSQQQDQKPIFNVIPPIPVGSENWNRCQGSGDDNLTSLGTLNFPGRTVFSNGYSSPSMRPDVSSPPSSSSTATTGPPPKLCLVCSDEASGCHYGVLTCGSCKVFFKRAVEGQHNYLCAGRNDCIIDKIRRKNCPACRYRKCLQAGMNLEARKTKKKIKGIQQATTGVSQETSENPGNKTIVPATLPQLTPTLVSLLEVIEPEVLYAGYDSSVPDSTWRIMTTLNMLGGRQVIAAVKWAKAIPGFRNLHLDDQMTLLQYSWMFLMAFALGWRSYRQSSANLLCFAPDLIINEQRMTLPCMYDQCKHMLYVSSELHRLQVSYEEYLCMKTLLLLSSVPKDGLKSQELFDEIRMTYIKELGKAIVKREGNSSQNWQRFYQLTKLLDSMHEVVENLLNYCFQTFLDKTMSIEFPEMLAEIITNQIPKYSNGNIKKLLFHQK

c1ccc([C@H]2CN3CCSC3=N2)cc1
inactive: outcome [1] | Potency [2] | outcome [3] | Potency [4] | Potency [5] | outcome [6] | outcome [7] | outcome [8] | outcome [9] | outcome [10] | outcome [11] | outcome [12] | outcome [13] | outcome [14] | outcome [15] | outcome [16] | outcome [17] | Potency [18]

CCC(C)S (centres undefined)
inactive: activation [1] -2.85% [at 3.72 µM] | activation [2] 1.12% [at 3.63 µM] | activity change, negative = cytotoxicity [3] -9.49% [at 3.63 µM] | activity, negative = cytotoxicity [4] -7.36% [at 3.63 µM] | activity change, negative = cytotoxicity [5] 9.33% [at 3.63 µM] | fluorescence, relative to Rose Bengal [6] -0.0609% [at 3.72 µM] | fluorescence, % of fluorescein control [7] -0.0052% [at 3.72 µM] | fluorescence, % of triamterene [8] 0.0233% [at 3.72 µM] | fluorescence, % of fluorescent control [9] 0.243% [at 3.72 µM] | fluorescence, % of fluorescein [10] 0.0934% [at 3.72 µM] | fluorescence, % of fluorescent control [11] 0.0638% [at 3.72 µM] | activity change [12] -0.0524% [at 3.72 µM] | fluorescence, % of fluorescent control [13] -0.0589% [at 3.72 µM] | fluorescence, % of Rose Bengal [14] -0.203% [at 3.72 µM] | fluorescence, % of fluorescent control [15] -0.0422% [at 3.72 µM] | fluorescence, % of fluorescein control [16] 0.0002% [at 3.72 µM] | fluorescence, % of fluorescent control [17] -0.0637% [at 3.72 µM] | activation [18] -0.406% [at 3.1 µM] | activity change, negative = inhibition [19] 1.31% [at 3.15 µM]

CC[N+](C)(C)c1cccc(O)c1
inactive: outcome [1] | Potency [2] | outcome [3] | Potency [4] | Potency [5] | outcome [6] | outcome [7] | outcome [8] | outcome [9] | outcome [10] | outcome [11] | outcome [12] | outcome [13] | outcome [14] | outcome [15] | outcome [16] | outcome [17]

c1ccc(CC2=NCCN2)cc1
inactive: outcome [1] | Potency [2] | outcome [3] | Potency [4] | Potency [5] | Potency [20] | outcome [6] | outcome [7] | outcome [8] | outcome [9] | outcome [10] | outcome [11] | outcome [12] | outcome [13] | outcome [15] | outcome [16] | outcome [17]

CC(=O)c1ccccc1O
inactive: outcome [1] | Potency [2] | outcome [3] | Potency [4] | Potency [5] | outcome [6] | outcome [7] | outcome [8] | outcome [9] | outcome [10] | outcome [11] | outcome [12] | outcome [13] | outcome [14] | outcome [15] | outcome [16] | outcome [17]

COC(C)(C)CCCC(C)CC=O (centres undefined)
inactive: outcome [1] | Potency [2] | outcome [3] | Potency [4] | Potency [5] | outcome [6] | outcome [7] | outcome [8] | outcome [9] | outcome [10] | outcome [11] | outcome [12] | outcome [13] | outcome [14] | outcome [15] | outcome [16] | outcome [17] | Potency [18] | Potency [19]

C/C=C(\C)C#N
inactive: outcome [1] | Potency [2] | outcome [3] | Potency [4] | Potency [5] | outcome [6] | outcome [7] | outcome [8] | outcome [9] | outcome [10] | outcome [11] | outcome [12] | outcome [13] | outcome [14] | outcome [15] | outcome [16] | outcome [17]

CN(C(=O)c1c(O)c2ccccc2n(C)c1=O)c1ccccc1
inactive: outcome [1] | Potency [2] | outcome [3] | Potency [4] | Potency [5] | Potency [20] | outcome [6] | outcome [7] | outcome [8] | outcome [9] | outcome [10] | outcome [11] | outcome [12] | outcome [13] | outcome [14] | outcome [15] | outcome [16] | outcome [17] | Potency [18] | Potency [19]

CC1(C)CO[C@@H](CC(=O)O)CN1
inactive: outcome [1] | Potency [2] | outcome [3] | Potency [4] | Potency [5] | outcome [6] | outcome [7] | outcome [8] | outcome [9] | outcome [10] | outcome [11] | outcome [12] | outcome [13] | outcome [14] | outcome [15] | outcome [16] | outcome [17] | Potency [18]

FC(F)OC(Cl)C(F)(F)F (centres undefined)
inactive: outcome [1] | Potency [2] | outcome [3] | Potency [4] | Potency [5] | Potency [20] | outcome [6] | outcome [7] | outcome [8] | outcome [9] | outcome [10] | outcome [11] | outcome [12] | outcome [13] | outcome [14] | outcome [15] | outcome [16] | outcome [17] | Potency [18] | Potency [19]

Oc1ccc(C2CNCCc3c2cc(O)c(O)c3Cl)cc1 (centres undefined)
inactive: outcome [1] | Potency [2] | outcome [3] | Potency [4] | Potency [5] | Potency [20] | outcome [6] | outcome [7] | outcome [8] | outcome [9] | outcome [10] | outcome [11] | outcome [12] | outcome [13] | outcome [14] | outcome [15] | outcome [16] | outcome [17] | Potency [18] | Potency [19]

CCCCCCCCCCCCN(CCCCCCCCCCCC)CCCCCCCCCCCC
inactive: outcome [1] | Potency [2] | outcome [3] | Potency [4] | Potency [5] | outcome [6] | outcome [7] | outcome [8] | outcome [9] | outcome [10] | outcome [11] | outcome [12] | outcome [13] | outcome [14] | outcome [15] | outcome [16] | outcome [17]

O=C[C@H](O)[C@@H](O)[C@H](O)[C@H](O)CO
inactive: outcome [1] | Potency [2] | outcome [3] | Potency [4] | Potency [5] | outcome [6] | outcome [7] | outcome [8] | outcome [9] | outcome [10] | outcome [11] | outcome [12] | outcome [13] | outcome [14] | outcome [15] | outcome [16] | outcome [17] | Potency [18] | Potency [19]

O=C(O)Cc1ccc(CCNS(=O)(=O)c2ccc(Cl)cc2)cc1
inactive: outcome [1] | Potency [2] | outcome [3] | Potency [4] | Potency [5] | outcome [6] | outcome [7] | outcome [8] | outcome [9] | outcome [10] | outcome [11] | outcome [12] | outcome [13] | outcome [14] | outcome [15] | outcome [16] | outcome [17] | Potency [18] | Potency [19]

CC(C)(C)NCCNC(C)(C)C
inactive: outcome [1] | Potency [2] | outcome [3] | Potency [4] | Potency [5] | outcome [6] | outcome [7] | outcome [8] | outcome [9] | outcome [10] | outcome [11] | outcome [12] | outcome [13] | outcome [14] | outcome [15] | outcome [16] | outcome [17]
